# Measured values from ChEMBL document CHEMBL2218924, “A broad activity screen in support of a chemogenomic map for kinase signalling research and drug discovery” (Biochem J, 2013).
# Assays:
# [1] = molecular target: Death-associated protein kinase 1 (Homo sapiens) (UniProt P53355); details: at 1 µM
# [2] = molecular target: Calcium/calmodulin-dependent protein kinase type 1 (Homo sapiens) (UniProt Q14012); details: at 1 µM
# [3] = molecular target: Calcium/calmodulin-dependent protein kinase type 1 (Homo sapiens) (UniProt Q14012); details: at 10 µM
# [4] = molecular target: Calcium/calmodulin-dependent protein kinase type II subunit beta (Homo sapiens) (UniProt Q13554); details: at 10 µM
# Sequence of Calcium/calmodulin-dependent protein kinase type II subunit beta (Homo sapiens) (Q13554 whole entry): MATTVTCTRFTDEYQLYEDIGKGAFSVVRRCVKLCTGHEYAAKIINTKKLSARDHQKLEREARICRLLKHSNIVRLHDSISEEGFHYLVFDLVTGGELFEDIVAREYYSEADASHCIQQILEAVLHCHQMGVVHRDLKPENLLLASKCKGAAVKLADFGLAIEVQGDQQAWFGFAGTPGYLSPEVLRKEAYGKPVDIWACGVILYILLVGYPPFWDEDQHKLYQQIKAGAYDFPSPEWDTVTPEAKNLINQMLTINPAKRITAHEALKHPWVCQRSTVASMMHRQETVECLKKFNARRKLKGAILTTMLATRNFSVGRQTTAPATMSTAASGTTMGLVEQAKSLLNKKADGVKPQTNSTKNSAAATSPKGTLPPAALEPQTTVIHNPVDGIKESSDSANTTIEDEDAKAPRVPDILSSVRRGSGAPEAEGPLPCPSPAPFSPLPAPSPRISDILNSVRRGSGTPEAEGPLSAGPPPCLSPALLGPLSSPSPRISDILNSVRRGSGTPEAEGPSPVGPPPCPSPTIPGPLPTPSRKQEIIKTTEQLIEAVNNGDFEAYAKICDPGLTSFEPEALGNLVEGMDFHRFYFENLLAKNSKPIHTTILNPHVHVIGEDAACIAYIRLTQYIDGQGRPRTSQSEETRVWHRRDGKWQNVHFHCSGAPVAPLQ
# [5] = molecular target: Calcium/calmodulin-dependent protein kinase type II subunit delta (Homo sapiens) (UniProt Q13557); details: at 1 µM
# Sequence of Calcium/calmodulin-dependent protein kinase type II subunit delta (Homo sapiens) (Q13557 whole entry): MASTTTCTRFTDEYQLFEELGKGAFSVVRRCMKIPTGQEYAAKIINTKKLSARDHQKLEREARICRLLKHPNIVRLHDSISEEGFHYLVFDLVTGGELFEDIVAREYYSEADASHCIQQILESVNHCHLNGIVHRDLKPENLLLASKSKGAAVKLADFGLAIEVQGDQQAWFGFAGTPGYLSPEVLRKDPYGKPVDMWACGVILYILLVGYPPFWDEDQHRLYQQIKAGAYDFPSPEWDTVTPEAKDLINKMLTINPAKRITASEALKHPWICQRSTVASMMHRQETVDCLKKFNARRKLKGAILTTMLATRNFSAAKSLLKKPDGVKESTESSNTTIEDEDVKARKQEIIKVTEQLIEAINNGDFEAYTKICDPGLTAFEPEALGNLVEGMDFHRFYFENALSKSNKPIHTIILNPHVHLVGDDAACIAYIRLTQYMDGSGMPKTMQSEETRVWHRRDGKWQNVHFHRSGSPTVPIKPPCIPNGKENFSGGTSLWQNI
# [6] = molecular target: Calcium/calmodulin-dependent protein kinase type II subunit delta (Homo sapiens) (UniProt Q13557); details: at 10 µM
# [7] = molecular target: Death-associated protein kinase 1 (Homo sapiens) (UniProt P53355); details: at 10 µM
# Sequence of Death-associated protein kinase 1 (Homo sapiens) (P53355 whole entry, looked up): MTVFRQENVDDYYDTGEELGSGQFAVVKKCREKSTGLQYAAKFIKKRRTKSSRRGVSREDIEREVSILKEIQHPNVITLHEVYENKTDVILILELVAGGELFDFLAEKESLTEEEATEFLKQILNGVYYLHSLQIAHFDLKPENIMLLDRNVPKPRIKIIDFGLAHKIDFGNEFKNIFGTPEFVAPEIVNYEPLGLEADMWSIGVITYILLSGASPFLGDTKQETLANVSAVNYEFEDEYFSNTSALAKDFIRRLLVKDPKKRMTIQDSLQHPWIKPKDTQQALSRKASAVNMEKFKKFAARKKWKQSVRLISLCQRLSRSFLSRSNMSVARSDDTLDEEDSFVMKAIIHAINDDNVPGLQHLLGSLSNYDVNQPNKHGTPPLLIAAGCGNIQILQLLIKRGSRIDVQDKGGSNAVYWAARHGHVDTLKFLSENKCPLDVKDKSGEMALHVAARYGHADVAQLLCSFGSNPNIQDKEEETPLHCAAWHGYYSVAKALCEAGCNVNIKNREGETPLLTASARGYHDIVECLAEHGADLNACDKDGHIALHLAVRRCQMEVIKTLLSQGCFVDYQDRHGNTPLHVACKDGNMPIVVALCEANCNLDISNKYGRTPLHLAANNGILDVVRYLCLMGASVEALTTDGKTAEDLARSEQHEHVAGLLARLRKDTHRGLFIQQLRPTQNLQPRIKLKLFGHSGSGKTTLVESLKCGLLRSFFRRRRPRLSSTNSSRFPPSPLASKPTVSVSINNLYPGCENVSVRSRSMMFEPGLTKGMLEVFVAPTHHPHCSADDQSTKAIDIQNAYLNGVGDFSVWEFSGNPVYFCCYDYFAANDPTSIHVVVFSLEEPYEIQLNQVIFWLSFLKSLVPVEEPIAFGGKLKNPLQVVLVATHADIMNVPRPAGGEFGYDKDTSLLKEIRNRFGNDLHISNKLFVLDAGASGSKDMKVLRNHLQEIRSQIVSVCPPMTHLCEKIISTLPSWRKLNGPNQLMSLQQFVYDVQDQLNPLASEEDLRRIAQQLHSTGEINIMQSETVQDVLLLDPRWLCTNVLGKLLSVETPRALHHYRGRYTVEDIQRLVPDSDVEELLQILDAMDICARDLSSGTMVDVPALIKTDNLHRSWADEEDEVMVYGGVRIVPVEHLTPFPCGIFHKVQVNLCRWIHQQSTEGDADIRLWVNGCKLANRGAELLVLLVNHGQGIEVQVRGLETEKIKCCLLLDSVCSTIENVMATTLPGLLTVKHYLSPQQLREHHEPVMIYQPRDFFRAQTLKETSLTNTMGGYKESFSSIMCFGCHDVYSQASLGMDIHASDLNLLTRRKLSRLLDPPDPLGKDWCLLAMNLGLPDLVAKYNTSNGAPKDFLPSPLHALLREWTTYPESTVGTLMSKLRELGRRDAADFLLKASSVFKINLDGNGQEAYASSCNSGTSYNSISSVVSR
# Sequence of Calcium/calmodulin-dependent protein kinase type 1 (Homo sapiens) (Q14012 whole entry, looked up): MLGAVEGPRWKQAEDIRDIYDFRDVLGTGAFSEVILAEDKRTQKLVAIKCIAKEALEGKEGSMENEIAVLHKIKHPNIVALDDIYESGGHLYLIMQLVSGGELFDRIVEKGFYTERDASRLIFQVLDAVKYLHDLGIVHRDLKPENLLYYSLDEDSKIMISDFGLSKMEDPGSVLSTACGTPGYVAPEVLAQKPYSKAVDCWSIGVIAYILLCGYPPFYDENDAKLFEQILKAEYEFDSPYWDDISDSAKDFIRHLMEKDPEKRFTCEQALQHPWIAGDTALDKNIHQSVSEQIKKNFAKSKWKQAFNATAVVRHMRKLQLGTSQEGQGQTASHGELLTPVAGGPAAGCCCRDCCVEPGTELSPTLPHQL
compound,measurement,setting,value
COc1ccc(C(=O)Nc2sc3c(c2C(N)=O)CCCC3)cc1OC,residual activity,[1],93%
CCc1nc(-c2ccc(OC)cc2)[nH]c1-c1ccncc1,residual activity,[2],108%
same,residual activity,[3],101%
same,residual activity,[4],76%
same,residual activity,[5],110%
same,residual activity,[6],80%
same,residual activity,[1],101%
same,residual activity,[7],100%
Nc1ncnc2c1cnn2-c1ccccc1,residual activity,[1],84%
O=C(CCCc1ccc(-c2ccccc2F)cc1)Nc1ccc(O)cc1,residual activity,[1],95%
N#Cc1c(NC(=O)c2cccc3ccccc23)sc2c1CCCC2,residual activity,[1],93%
COc1ccc(OC)c2c(=S)c3ccccc3[nH]c12,residual activity,[1],95%
CC(C)n1cnc2/c(=N/c3cccc(Cl)c3)nc(NCCO)[nH]c21,residual activity,[1],89%
Cn1cc(/C=C2\C(=O)Nc3ccc(S(N)(=O)=O)cc32)c2ccccc21,residual activity,[1],94%
O=C(Nc1nc2ccccc2n1CCN1CCOCC1)c1cccc([N+](=O)[O-])c1,residual activity,[1],85%
Cn1c2ccccc2c2c3c(c4c5ccccc5n(CCC#N)c4c21)CNC3=O,residual activity,[1],101%
O=C1C(Cl)=C(N2C(=O)CCC2=O)C(=O)c2ccccc21,residual activity,[1],91%
CO[C@@H]1[C@H](N(C)C(=O)c2ccccc2)C[C@H]2O[C@]1(C)n1c3ccccc3c3c4c(c5c6ccccc6n2c5c31)C(=O)NC4,residual activity,[1],63%
COc1cc2nccc(Oc3ccc(NC(=O)Nc4cc(C)on4)c(Cl)c3)c2cc1OC,residual activity,[1],105%
COc1cc2ncc(-c3ccccc3)nc2cc1OC,residual activity,[1],87%
COc1cccc(-c2cc(=O)c3ccccc3o2)c1N,residual activity,[1],81%
CN(C)CCCn1cc(C2=C(c3c[nH]c4ccccc34)C(=O)NC2=O)c2ccccc21,residual activity,[1],106%
O=c1cc(N2CCOCC2)oc2c1ccc1ccccc12,residual activity,[1],90%
CC[n+]1c(/C=C/N(C)c2ccccc2)n(-c2ccccc2)c2ccc(-c3nc4ccccc4s3)cc21,residual activity,[1],79%
COc1cc2ncnc(N3CCN(C(=O)Nc4ccc(Oc5ccccc5)cc4)CC3)c2cc1OC,residual activity,[1],90%
COc1ccc(CNc2nc(N(CCO)CCO)nc3c2ncn3C(C)C)cc1,residual activity,[1],93%
O=C(Nc1cccc(Nc2cc(Nc3cccc(C(F)(F)F)c3)ncn2)c1)C1CC1,residual activity,[1],109%
COc1cc2nccc(Oc3ccc(NC(=S)NC(=O)c4ccccc4C)cc3)c2cc1OC,residual activity,[1],81%
COc1ccc(-c2cnc3c(-c4ccsc4)cnn3c2)cc1,residual activity,[1],97%
c1ccc(-c2n[nH]c3c2oc2ccccc23)cc1,residual activity,[1],94%
Cc1nc(-c2ccccc2)c(-c2ccncc2)o1,residual activity,[1],81%
CCC(=O)Nc1ccc2ncnc(Nc3cccc(Br)c3)c2c1,residual activity,[1],80%
O=C1NC(=O)/C(=C/c2ccc3c(c2)OC(F)(F)O3)S1,residual activity,[1],98%
O=C1Nc2ccccc2/C1=C1/Nc2ccccc2/C1=N\OCCC(O)CO (stereo not drawn),residual activity,[1],81%
CC(C)n1cnc2c(NCc3ccccc3)nc(NCCCO)nc21,residual activity,[1],83%
C[C@@H](N)[C@H]1CC[C@H](C(=O)Nc2ccncc2)CC1,residual activity,[1],102%
Nc1nc(Nc2ccc(S(N)(=O)=O)cc2)nn1C(=O)c1c(F)cccc1F,residual activity,[1],97%
O=c1cc(N2CCNCC2)oc2c(-c3ccccc3)cccc12,residual activity,[1],96%
Nc1n[nH]c2nc3ccccc3nc12,residual activity,[1],94%
Cc1cc2ncc(-c3ccccc3)nc2cc1C,residual activity,[1],92%
Nc1n[nH]c2nnc(-c3c(-c4ccccc4)nn4ccccc34)cc12,residual activity,[1],83%
COc1cc2ncnc(Nc3ccc(Oc4ccccc4)cc3)c2cc1OC,residual activity,[1],100%
Cc1ccc(NC2=CC(=O)c3sc(C)nc3C2=O)cc1,residual activity,[1],87%
N#CC(C#N)=C(N)/C(C#N)=C/c1ccc(O)cc1,residual activity,[1],85%
CN(C)S(=O)(=O)c1ccc2c(c1)/C(=C/c1cc3c([nH]1)CCCC3)C(=O)N2,residual activity,[1],90%
O=C1NC(=O)c2c1c1c3ccccc3[nH]c1c1[nH]c3cc(Br)ccc3c21,residual activity,[1],85%
O=C1c2ccccc2-[n+]2ccc3c([nH]c4ccccc43)c21,residual activity,[1],86%
O=c1cc(-c2cccc3c2Sc2ccccc2S3)oc(N2CCOCC2)c1,residual activity,[1],91%
O=C1NC(=O)C(c2cn(CCCO)c3ncccc23)=C1c1cnccn1,residual activity,[1],94%
O=c1c2ccccc2[nH]c(=S)n1CCN1CCC(=C(c2ccc(F)cc2)c2ccc(F)cc2)CC1,residual activity,[1],106%
NC(=O)c1ccc(-c2nc(-c3ccc4c(c3)OCCO4)c(-c3ccccn3)[nH]2)cc1,residual activity,[1],86%
NC(=O)c1ccc2[nH]c(-c3ccc(Oc4ccc(Cl)cc4)cc3)nc2c1,residual activity,[1],93%
Cn1sc(=O)n(Cc2ccccc2)c1=O,residual activity,[1],80%
Cc1cc(Nc2nc(-c3ccccc3)nc3ccccc23)n[nH]1,residual activity,[1],59%
CC(=O)O/N=C1\C(=C2\C(=O)Nc3cc(Br)ccc32)Nc2ccccc21,residual activity,[1],98%
O=C1NC(=O)/C(=C\c2ccc3nccnc3c2)S1,residual activity,[1],87%
O=C1Nc2ccc(Cl)cc2/C1=C/c1cc(Cl)c(O)c(Cl)c1,residual activity,[1],79%
CC(C)[C@H](CO)Nc1nc(Nc2cc(N)cc(Cl)c2)c2ncn(C(C)C)c2n1,residual activity,[1],92%
CNc1cc2c(Nc3cccc(Br)c3)ncnc2cn1,residual activity,[1],97%
CC(C)(C)n1nc(Cc2cccc3ccccc23)c2c(N)ncnc21,residual activity,[1],86%
CC(C)N(CCC(=O)c1ccc2ccccc2c1)Cc1ccccc1,residual activity,[1],86%
CCN1/C(=C/C(C)=O)Sc2ccc(OC)cc21,residual activity,[1],81%
Ic1cccc(CSc2nnc(-c3ccncc3)o2)c1,residual activity,[1],90%
